Unmarked numbers belong to inactive results. For some of these results: Measured potencies and affinities stand elsewhere. Calls of active or inactive are those of the source. Unless noted, how the calls were made is not given here.

This is an account of results in PubChem BioAssay.

Assay [1] can be described thus: antimalarial activity against Dd2 strain (AID 2302;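 active means growth inhibition above 50% at the single 2 µM test dose, taken to imply half-maximal potency below 2 µM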;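 further: 0% = DMSO untreated growth and 100% = chloroquine plus artemisinin killed control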). To be noted: P. falciparum Dd2 in RBCs, LDH growth readout, 72 h; at 2 µM; hits give high values.
Assay [2] can be described thus: HepG2 cytotoxicity, primary screen, cytotoxicity control for P. falciparum antimalarial project, cell-based, ATP luminescence (AID 2303;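 active means inhibition above 50%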;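 further: 0% = DMSO wells and 100% = digitonin-killed cells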). The note with it: HepG2 viability, 24-48 h, at 10 µM, hits give high values.
Assay [3] concerns the target L-lactate dehydrogenase (Plasmodium falciparum (isolate CDC / Honduras)) (UniProt Q27743). The experiment in a line: PfLDH activity inhibition – cell lysate, 3D7 strain, counter-screen for P. falciparum growth inhibition project (AID 2304).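 Further: 0% = vehicle and 100% = reference inhibitor.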 To be noted: P. falciparum 3D7 crude extract, LDH APAD/NBT absorbance; at 2 µM; hits give high values. (A counterscreen serves to expose hits that act by an unwanted route or on another target.)

Assay [4] in a line: inhibition of 3D7 malaria parasite growth – strain 3D7 (AID 2306).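 Further: 0% = DMSO wells and 100% = chloroquine plus artemisinin control wells.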 To be noted: P. falciparum 3D7 erythrocytic growth, LDH absorbance, 72 h; at 2 µM; hits give high values.
The target of assay [5] is Calcium-dependent protein kinase 1 (Plasmodium falciparum (isolate 3D7)) (UniProt P62344). Put plainly: PfCDPK1 kinase inhibitors, biochemical, TCAMS library (AID 1159585; cut-off not given, nearly all actives have IC50 up to about 0.98 µM;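 further: inhibitors leave more ATP so luminescence rises with inhibition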). To be noted: recombinant PfCDPK1, Kinase-Glo ATP depletion luminescence. (Kinase-Glo measures the ATP left after a reaction by luminescence.)
Calcium-dependent protein kinase 1 (Plasmodium falciparum (isolate 3D7)), sequence (P62344 whole entry, looked up): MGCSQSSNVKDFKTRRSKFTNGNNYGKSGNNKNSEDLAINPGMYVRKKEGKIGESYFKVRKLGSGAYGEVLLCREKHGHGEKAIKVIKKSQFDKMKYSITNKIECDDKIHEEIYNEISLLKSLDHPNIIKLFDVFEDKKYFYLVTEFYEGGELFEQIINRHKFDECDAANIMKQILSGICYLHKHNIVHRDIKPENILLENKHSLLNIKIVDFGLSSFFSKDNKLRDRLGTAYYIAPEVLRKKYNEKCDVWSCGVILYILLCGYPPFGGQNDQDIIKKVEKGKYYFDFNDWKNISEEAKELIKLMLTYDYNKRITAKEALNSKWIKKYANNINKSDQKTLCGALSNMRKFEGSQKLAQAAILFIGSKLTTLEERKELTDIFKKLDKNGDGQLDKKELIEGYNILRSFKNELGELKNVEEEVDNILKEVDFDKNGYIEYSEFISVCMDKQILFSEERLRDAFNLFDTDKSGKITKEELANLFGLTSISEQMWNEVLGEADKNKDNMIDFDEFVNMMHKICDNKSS
The target of assay [6] is Plasmodium falciparum protein kinase 6 (PK6, PF3D7_1337100) (UniProt Q8IDW1). The experiment in a line: PfPK6 kinase inhibitors, biochemical, TCAMS library (AID 1159586). To be noted: recombinant PfPK6, Kinase-Glo ATP depletion luminescence.
Plasmodium falciparum protein kinase 6 (PK6, PF3D7_1337100), sequence (Q8IDW1 1-305): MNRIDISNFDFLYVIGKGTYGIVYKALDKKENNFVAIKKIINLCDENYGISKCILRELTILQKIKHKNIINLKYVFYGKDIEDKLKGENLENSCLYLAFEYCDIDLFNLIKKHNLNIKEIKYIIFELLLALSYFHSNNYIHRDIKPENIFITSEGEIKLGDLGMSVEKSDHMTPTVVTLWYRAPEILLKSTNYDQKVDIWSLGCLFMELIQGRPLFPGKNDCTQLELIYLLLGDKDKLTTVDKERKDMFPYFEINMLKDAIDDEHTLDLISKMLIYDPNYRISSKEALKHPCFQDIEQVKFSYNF
Assay [7] deals with Protein kinase 7 (PK7), Plasmodium falciparum 3D7 (PF3D7_0213400) (UniProt Q7YTF7). Put plainly: inhibition of Plasmodium PK7 catalytic activity – biochemical, TCAMS antimalarial set, Kinase-Glo luminescence (AID 1159587). The note with it: recombinant PfPK7, Kinase-Glo ATP depletion luminescence.
Protein kinase 7 (PK7), Plasmodium falciparum 3D7 (PF3D7_0213400), sequence (Q7YTF7 1-343): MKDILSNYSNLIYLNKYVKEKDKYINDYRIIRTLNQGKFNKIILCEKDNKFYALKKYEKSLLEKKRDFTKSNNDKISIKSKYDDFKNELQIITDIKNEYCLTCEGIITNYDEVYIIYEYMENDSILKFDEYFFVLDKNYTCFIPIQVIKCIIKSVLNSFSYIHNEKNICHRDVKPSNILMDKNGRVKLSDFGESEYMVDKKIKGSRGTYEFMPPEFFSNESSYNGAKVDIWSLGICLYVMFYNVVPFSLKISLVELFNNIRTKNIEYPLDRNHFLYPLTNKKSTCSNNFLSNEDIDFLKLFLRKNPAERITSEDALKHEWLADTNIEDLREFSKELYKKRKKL
Assay [8] concerns the target Calcium-dependent protein kinase 4 (Plasmodium falciparum (isolate 3D7)) (UniProt Q8IBS5). The experiment in a line: PfCDPK4 kinase inhibitors, biochemical, TCAMS library (AID 1159588; cut-off not given, nearly all actives have IC50 up to about 0.91 µM). The note with it: recombinant PfCDPK4, Kinase-Glo ATP depletion luminescence.

Calcium-dependent protein kinase 4 (Plasmodium falciparum (isolate 3D7)), sequence (Q8IBS5 whole entry, looked up): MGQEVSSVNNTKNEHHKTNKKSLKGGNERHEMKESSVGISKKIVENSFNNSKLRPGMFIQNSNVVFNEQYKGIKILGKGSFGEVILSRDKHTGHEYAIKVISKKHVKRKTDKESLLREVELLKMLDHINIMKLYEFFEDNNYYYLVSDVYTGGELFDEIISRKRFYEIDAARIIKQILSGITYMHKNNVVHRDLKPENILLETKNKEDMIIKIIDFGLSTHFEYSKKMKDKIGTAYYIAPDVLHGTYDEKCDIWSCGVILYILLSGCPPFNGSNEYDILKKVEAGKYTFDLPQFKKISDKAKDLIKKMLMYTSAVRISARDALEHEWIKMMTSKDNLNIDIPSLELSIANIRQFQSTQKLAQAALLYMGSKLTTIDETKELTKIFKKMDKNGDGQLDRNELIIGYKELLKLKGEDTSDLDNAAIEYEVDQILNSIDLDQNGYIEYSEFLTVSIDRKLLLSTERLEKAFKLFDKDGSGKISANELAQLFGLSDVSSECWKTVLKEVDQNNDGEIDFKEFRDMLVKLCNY
L-lactate dehydrogenase (Plasmodium falciparum (isolate CDC / Honduras)), sequence (Q27743 whole entry, looked up): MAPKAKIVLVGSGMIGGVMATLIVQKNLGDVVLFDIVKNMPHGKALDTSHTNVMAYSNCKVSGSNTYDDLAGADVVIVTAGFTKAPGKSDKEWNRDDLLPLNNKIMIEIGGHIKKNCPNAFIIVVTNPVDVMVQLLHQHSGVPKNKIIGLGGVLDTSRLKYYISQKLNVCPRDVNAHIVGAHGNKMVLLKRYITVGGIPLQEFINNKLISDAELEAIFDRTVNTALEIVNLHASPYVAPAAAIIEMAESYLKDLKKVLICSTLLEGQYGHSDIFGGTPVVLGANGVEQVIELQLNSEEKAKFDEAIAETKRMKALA

As usually defined, the inhibition is the change of the read-out against control, counted positive when it falls. On to `Cc1cccc(NC(=O)N(Cc2cc3cc(C)cc(C)c3[nH]c2=O)C2CC2)c1`, for which the results for the growth inhibition in assay [1] and in assay [4] were 94% (active) and 97% (active), respectively. Further, the inhibition was 3% in assay [2] and 2% in assay [3]. Moreover, the result in assay [5], in assay [6], in assay [7] and in assay [8] was inactive.

For `O=C(COc1ccc(Cl)c(Cl)c1)NCCCCCN1CCCN(C(=O)Nc2cc(Cl)cc(Cl)c2)CC1`, the growth inhibition was 1% in assay [1] and 89% (active) in assay [4]. The inhibition is 44% in assay [2] and -5% in assay [3]. The outcome in assay [5], in assay [6], in assay [7] and in assay [8] was inactive.

Turning to `O=C(Cn1c2ccccc2c(=O)c2ccc(Cl)cc21)Nc1ccc(C(F)(F)F)cc1`, the growth inhibition in assay [1] is 100% (active); in assay [4] it was 99% (active). Besides, the inhibition in assay [2] is 30%; in assay [3], -3%. The outcome in assay [5], in assay [6], in assay [7] and in assay [8] was inactive.

`O=C(/C=C/c1ccc(Cl)c(Cl)c1)N1CCC(NCc2c[nH]c3ccccc23)CC1`: the growth inhibition was 4% in assay [1] and 94% (active) in assay [4]. Further, the inhibition in assay [2] is 36%; in assay [3], -2%. Also, the outcome in assay [5], in assay [6], in assay [7] and in assay [8] was inactive.

In the case of `CCCc1cc(=O)[nH]c(-n2nc(C)cc2NC(=O)C(CC)c2ccccc2)n1` (stereo not given), the results for the growth inhibition in assay [1] and in assay [4] were 63% (active) and 94% (active), respectively. Besides, the inhibition in assay [2] is 41%; in assay [3] it was -2%. For the same compound, the outcome in assay [5], in assay [6], in assay [7] and in assay [8] was inactive.

As to `CCc1c[nH]c2c(N3CCCCS3(=O)=O)cc(C(=O)N[C@@H](Cc3ccccc3)[C@H](O)CNCc3cccc(OC)c3)cc12`, the growth inhibition is 91% (active) in assay [1] and 86% (active) in assay [4]. The inhibition in assay [2] was 0%; in assay [3], -3%. The result in assay [5], in assay [6], in assay [7] and in assay [8] was inactive.

Regarding `Cc1cc(-c2c[nH]c3ncc(-c4cccc5ncccc45)cc23)ccc1C(=O)O`, the growth inhibition in assay [1] is 77% (active); in assay [4], 99% (active). The inhibition in assay [2] is 31%; in assay [3] it was -7%. Further, the result in assay [5], in assay [6], in assay [7] and in assay [8] was inactive.

As to `CCN1CCN(Cc2c(O)ccc3c(=O)c(Oc4cc(C)cc(C)c4)c(C(F)(F)F)oc23)CC1`, the growth inhibition is 90% (active) in assay [1] and 96% (active) in assay [4]. The inhibition is 6% in assay [2] and 3% in assay [3]. For the same compound, the outcome in assay [5], in assay [6], in assay [7] and in assay [8] was inactive.

In the case of `O=c1cc(NC[C@@H]2CCC[C@@H]2NCc2ccc(Cl)c(Cl)c2)[nH]c2ccccc12`, the growth inhibition in assay [1] was 75% (active); in assay [4] it was 100% (active). The inhibition in assay [2] was 9%; in assay [3] it was -1%. The outcome in assay [5], in assay [6], in assay [7] and in assay [8] was inactive.

Take `Cc1cccc2[nH]c(-c3ccc(-c4cccc(NC(=O)Nc5ccc(Cl)cc5)c4)s3)nc12`: the growth inhibition in assay [1] was 52% (active); in assay [4] it was 102% (active). Besides, the inhibition was 25% in assay [2] and -1% in assay [3]. Moreover, the result in assay [5], in assay [6], in assay [7] and in assay [8] was inactive.

Turning to `CCCNCc1ccc(-c2ccc(CN(C(=O)c3nn(-c4ccccc4)nc3C)C3CCOCC3)cc2)nc1`, the growth inhibition in assay [1] is -6%; in assay [4] it was 98% (active). Also, the results for the inhibition in assay [2] and in assay [3] were 14% and 4%, respectively. For the same compound, the outcome in assay [5], in assay [6], in assay [7] and in assay [8] was inactive.

As to `COc1ccc(C#Cc2ccc(-c3c(C)[nH]c(C)c(Cl)c3=O)cc2)cc1`, the growth inhibition in assay [1] and in assay [4] was 97% (active) each time. For the same compound, the inhibition in assay [2] was -6%; in assay [3] it was 2%. In addition, the outcome in assay [5], in assay [6], in assay [7] and in assay [8] was inactive.

Turning to `Cc1cc(N[C@@H](Cc2ccccc2)C(=O)NCc2cccs2)nc(NCCc2ccccn2)n1`, the growth inhibition is 49% in assay [1] and 93% (active) in assay [4]. The inhibition in assay [2] is -4%; in assay [3] it was -2%. In addition, the result in assay [5], in assay [6], in assay [7] and in assay [8] was inactive.

Consider `O=C(Nc1ccc(Cl)c(Cl)c1)Nc1ccc(F)c([N+](=O)[O-])c1`, for which the growth inhibition in assay [1] was 96% (active); in assay [4], 101% (active). The figures for the inhibition in assay [2] and in assay [3] were 49% and -3%, respectively. For the same compound, the outcome in assay [5], in assay [6], in assay [7] and in assay [8] was inactive.

With `COc1c(C2CCN(CCCCNC(=O)c3cc(-c4ccc(Cl)cc4)sc3C)CC2)ccc2c1CCCC2`, the growth inhibition in assay [1] was 65% (active); in assay [4] it was 101% (active). The figures for the inhibition in assay [2] and in assay [3] were 61% (active) and 2%, respectively. Further, the result in assay [5], in assay [6], in assay [7] and in assay [8] was inactive.

As to `Cc1cc(Br)cnc1CCCCN=C1NC(=O)CN1C`, the growth inhibition in assay [1] is 26%; in assay [4] it was 95% (active). The inhibition is 63% (active) in assay [2] and 2% in assay [3]. Moreover, the outcome in assay [5], in assay [6], in assay [7] and in assay [8] was inactive.

For the compound `O=C(Nc1cccc(-c2cccc(-c3nc4ccc(C(F)(F)F)cc4[nH]3)c2)c1)c1cnc[nH]1`, the values for the growth inhibition in assay [1] and in assay [4] were 100% (active) and 101% (active), respectively. In addition, the inhibition was 14% in assay [2] and 2% in assay [3]. Also, the outcome in assay [5], in assay [6], in assay [7] and in assay [8] was inactive.

With `COc1ccc(-c2cccc(CNCc3ccc(F)cc3)c2)cc1S(=O)(=O)NCCN1CCCC1`, the growth inhibition was 16% in assay [1] and 101% (active) in assay [4]. Moreover, the inhibition is 20% in assay [2] and 4% in assay [3]. Further, the result in assay [5], in assay [6], in assay [7] and in assay [8] was inactive.

Turning to `Cc1cc(CN2CCC(Nc3ncc(-c4ccsc4)c4nc(C(F)(F)F)ccc34)CC2)no1`, the values for the growth inhibition in assay [1] and in assay [4] were 67% (active) and 81% (active), respectively. For the same compound, the inhibition in assay [2] was 8%; in assay [3], -3%. Moreover, the outcome in assay [5], in assay [6], in assay [7] and in assay [8] was inactive.

As for `Oc1ccc(CCNc2nc(NCCCOc3ccccc3-c3cccc(C(F)(F)F)c3)nc(N3CCNCC3)n2)cc1`, the growth inhibition is 5% in assay [1] and 93% (active) in assay [4]. Also, the inhibition was 24% in assay [2] and -1% in assay [3]. Also, the outcome in assay [5], in assay [6], in assay [7] and in assay [8] was inactive.
